Experimental findings from PubChem BioAssay AID651558 (National Center for Advancing Translational Sciences (NCATS), 2012) are described below.

Among all 1,200 compounds or so, about 480 (40%) were called active. Roughly 29% stayed inconclusive and do not appear here. Calls follow the shape of the dose curve; as a rule, active = well fitted inhibition curve with a large enough effect; inconclusive = small, poorly fitted or top-dose-only effect; inactive = no such curve, though single readings can be large or run the other way. The list shows a part of the results.
Potency is read from the fitted curve at half-maximal effect.

A short description of the experiment: qHTS Assay to Find Inhibitors of Chronic Active B-Cell Receptor Signaling: Hit Validation in Primary Screen. Also: nearly all actives have a fitted effect of over 75% in size. The following applies: ABC-DLBCL IkB-luc/CBR ratio luminescence, 4 h; series mostly up to 46.1 µM. In short, it runs like this:
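Concentration series (3 nM to 46 uM) tested on TMD8 cells induced with doxycycline for 4 h. Filter-corrected green (IkBa fusion) over red (unfused) luciferase signal; Data were normalised to 10 uM MG-132 and untreated cell wells.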
For the compound `CCOC(=O)c1ccccc1NC(=O)Cn1c(-c2nonc2N)nc2ccccc21`, the Potency is 2.31 µM (active).
Consider `Cc1ccc(NC(=O)/C=C/c2ccco2)nc1`, for which the Potency is 1.16 µM (active).
Take `O=C(N1CCN(c2ccccn2)CC1)N1c2ccccc2Sc2ccccc21`: the Potency was 7.31 µM (active).
As for `CCc1ccc(CNC(=O)Cc2ccc(NC(=O)C3=C(C)OCCS3)cc2)cc1`, the Potency is 2.06 µM (active).
Take `CC(C)(C)NC(=S)N/N=C/c1cccnc1`: the Potency entry is “inactive”.
`NC(=S)NN=C1c2ccccc2-c2ccccc21`: the Potency result was “inactive”.
With `Cc1cc(C)c2nc3sc(C(=O)N4CCOCC4)c(N)c3cc2c1` the figure was 1.46 µM (active); with `CCOc1ccc(N(CC(=O)Nc2ccccc2C)S(=O)(=O)c2c(C)noc2C)cc1`, 14.6 µM (active); with `COc1ccc(N(CC(=O)NC2CCCC2)C(=O)Cn2nnc(-c3ccc(OC)c(OC)c3)n2)c(OC)c1`, “inactive”.
As to `Cc1c(C(=O)N/N=C/c2ccc(Cl)cc2)[nH]c2ccc(Cl)cc12`, the Potency is 0.731 µM (active).
As for `COc1ccccc1C(=O)Nc1ccccc1SC(=O)c1ccccc1OC`, the Potency is 7.31 µM (active).
The same measure for `COc1c(Cl)cc(C(=O)NN)cc1Cl`: “inactive”.
Consider `CCCC(=O)OCCNc1cc(Sc2nccn2C)c2nonc2c1[N+](=O)[O-]`, for which the Potency is 3.66 µM (active).
With `CC(C)N=C(NS(=O)(=O)c1ccccc1)C(Cl)(Cl)Cl`, the Potency was 3.26 µM (active).
Consider `O=Cc1ccccc1OCCOc1ccccc1C=O`, for which the Potency was 20.6 µM (active).
`CN1CCN(Cc2cc(COCc3ccccc3)c3cccnc3c2O)CC1`: the Potency result was “inactive”.
Consider `N#Cc1cccc2c1-c1ccccc1/C2=N/NC(N)=S`, for which the Potency result is “inactive”.
For the compound `COc1ccc(/C=N/NC(=O)CCn2cnc(-c3ccccc3)c2-c2ccccc2)cc1OC`, the Potency was 16.4 µM (active).
With `CC1CCN(C(=O)CCCOc2cc(=O)n(C)c3ccccc23)CC1`, the Potency is 23.1 µM (active).
With `CC1=Nc2cc(C(=O)NCC3CCCO3)ccc2Sc2ccc(C)cc21` (stereo not drawn), the Potency was 7.31 µM (active).
Consider `Cc1cccc(C(=O)Oc2ccc(/C=N/O)cc2)c1`, for which the Potency entry is “inactive”.
`O=C(O)CCCCCCCCc1cn(Cc2ccc(C(=O)c3ccccc3)cc2)nn1`: the Potency entry is “inactive”.
`CCOc1ccc(S(=O)(=O)Nc2cc(OC)ccc2OC)cc1`: the Potency is 4.61 µM (active).
The same measure for `COc1cc(C(=O)N/N=C/c2cc([N+](=O)[O-])cs2)cc(OC)c1OC`: 20.6 µM (active); for `CCOC(=O)c1cnc(Nc2nc3ccccc3o2)nc1CSC(=S)N1CCCCC1`: “inactive”.
For the compound `COc1cc(OC)cc(C(=O)NCC(=O)Nc2ccc(-c3ccccc3)cc2)c1`, the Potency was 20.6 µM (active).
Take `CNC(=O)[C@H]1O[C@@H](n2cnc3c(NCc4cccc(I)c4)ncnc32)[C@H](O)[C@@H]1O`: the Potency is 1.64 µM (active).
The same measure for `CCCC(=O)Nc1ncnc2c1ncn2[C@@H]1O[C@@H]2COP(=O)(O)O[C@H]2[C@H]1OC(=O)CCC`: “inactive”.
For the compound `O=C(Oc1ccc2ccc(OC(=O)N3CCOCC3)cc2c1)N1CCOCC1`, the Potency entry is “inactive”.
Turning to `O=C(/C=C/c1cccc(Cl)c1)c1nc2ccccc2[nH]1`, the Potency is 20.6 µM (active).
With `COc1ccccc1C1C2=C(COC2=O)Nc2cc3c(cc21)OCO3` (stereo not drawn), the Potency is 1.3 µM (active).
As for `COc1ccc(/C=N/NC(=O)c2cc3c(OC)ccc(OC)c3[nH]2)cc1O`, the Potency was 2.31 µM (active).
The same measure for `COc1cc2c(cc1OC)-c1cc(Nc3ccc(C)cc3)nc(=O)n1CC2`: 18.4 µM (active); for `CC(=O)Nc1ccc(S(=O)(=O)N2c3ccccc3C(C)=CC2(C)C)cc1`: 4.11 µM (active); for `Nc1ncnc2c1ncn2[C@@H]1O[C@H](COP(=O)(O)O)[C@@H](O)[C@H]1O`: “inactive”.
With `CC[C@]12c3[nH]c4cc(CCC(=O)N(C)C)ccc4c3CCN1C(=O)[C@@H](CC(=O)NCCc1ccccn1)C[C@@H]2C(=O)N1CCN(C(=O)C2CC2)CC1`, the Potency result was “inactive”.
Turning to `Cc1csc(NC(=S)Nc2cccc(Cl)c2)n1`, the Potency result is “inactive”.
The same measure for `N#CC(C#N)=C(N)CSc1cccc[n+]1[O-]`: “inactive”; for `CCN(CC)S(=O)(=O)c1ccc(N2CCOCC2)c(NC(=O)c2c3c(nc4ccccc24)CCC3)c1`: “inactive”; for `Cc1ccc(NC(=S)NNC(=S)Nc2ccc(C)cc2C)cc1`: 1.84 µM (active).
With `COc1ccc(COC(=O)c2cc([N+](=O)[O-])ccc2N2CCOCC2)cc1F` the figure was 0.092 µM (active); with `Cc1ccc(N2C(=O)c3cccc4c(N)ccc(c34)C2=O)c2cccnc12`, 0.461 µM (active).
The same measure for `CC(C)NC(=S)N=Nc1c(O)[nH]c2ccc([N+](=O)[O-])cc12`: “inactive”.
In the case of `O=C1N[C@H]2CC=C[C@H]2Nc2ccccc21`, the Potency entry was “inactive”.
Take `N#C/C(=C\c1ccc(Cl)cc1)c1nc2ccccc2o1`: the Potency entry was “inactive”.
Regarding `CCOc1cc(C(=O)N/N=C/C2CC=CCC2)cc(OCC)c1OCC` (stereo not drawn), the Potency result was “inactive”.
Consider `NC(=O)NC[C@@H]1CC[C@@H](Cc2ccc(-c3ccccc3)cc2)O1`, for which the Potency result was “inactive”.
On to `COc1ccc(/C=N/NC(=O)c2[nH]c3ccc(Br)cc3c2-c2ccccc2)c(C(=O)O)c1OC`, for which the Potency result was “inactive”.
For the compound `CCOCCOC(=O)c1[nH]c2c(c1C)C(=O)CC(c1ccccc1)C2` (stereo not drawn), the Potency is 1.64 µM (active).
With `COc1ccc(C(=O)NN(C)c2nc(C(F)(F)F)nc3ccccc23)cc1`, the Potency is 0.291 µM (active).
As for `O=C(N/N=C/c1ccc(Cl)cc1)c1sccc1OCc1ccc(F)cc1`, the Potency is 5.17 µM (active).
With `COc1ccccc1C1=NOC(COc2ccc3c(C)cc(=O)oc3c2)C1` (stereo not drawn) the figure was 8.2 µM (active); with `CCOc1ccc2nc(NC(=O)c3ccccn3)sc2c1`, 14.6 µM (active); with `COc1cccc(N2CCN(C(=O)c3ccc(CS(=O)c4ccccc4C)o3)CC2)c1` (stereo not drawn), 5.8 µM (active).
In the case of `Cc1ccccc1NC(=S)c1ccc2ccccc2n1`, the Potency entry is “inactive”.
As for `COc1cccc(-c2nnc(SCC(=O)Nc3cc(C)on3)o2)c1`, the Potency entry was “inactive”.
`CCN(CC(=O)Nc1ccccc1SC)Cc1nc2ccccc2c(=O)[nH]1`: the Potency result is “inactive”.
As for `CCN(C(=O)c1cnc(NC(C)C)cc1C(F)(F)F)c1ccc(Cl)cc1Cl`, the Potency entry is “inactive”.
On to `N#CC(C(=S)Nc1ccccc1)c1nc2ccccc2[nH]1` (stereo not drawn), for which the Potency result is “inactive”.
Take `Cc1ccc(/C=N/NC(=O)c2n[nH]c3c2CCCC3)cc1`: the Potency was 0.206 µM (active).
With `COc1ccc(Nc2nc(-c3c(C)nc4ncccn34)cs2)cc1` the figure was 2.31 µM (active).
Consider `CCN(CC)c1ccc2c(cc1=O)[C@@H](NC)CCc1cc(OC)c(OC)c(OC)c1-2`, for which the Potency was 5.8 µM (active).
For the compound `COc1cc2c(cc1OC)-c1cc(Nc3ccccc3)nc(=O)n1CC2`, the Potency was 18.4 µM (active).
On to `Cc1ccc2nc(NC(=O)c3ccccn3)sc2c1`, for which the Potency was 1.16 µM (active).
With `COc1ccc(OC)c(C2CC(=O)Nc3n[nH]c(-c4ccccc4)c32)c1` (stereo not drawn) the entry was “inactive”.
In the case of `CC(/C=C/c1ccccc1)=N\NC(=S)NC(C)C`, the Potency entry was “inactive”.
The same measure for `CCOc1ccc(S(=O)(=O)N(CC(=O)NN=C2CCN(C)CC2)c2ccc(C)cc2)cc1`: “inactive”; for `Cc1ccc(C)c(NS(=O)(=O)c2ccc(-c3cnc(C4CC4)o3)cc2)c1`: 1.03 µM (active).
